A selection: hits, their analogues and other compounds. The true share with any hit is near 4.7%.
proKLK7 act: proKLK7 zymogen activators, primary screen, biochemical, fluorescence intensity | actives 0.9% (n = 370,000) | AID 652039, 2013 | purified proKLK7, EDANS-DABCYL substrate fluorescence; 100% is mature enzyme control, 0% vehicle | activation, % at 7 µM;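 active = activation above the mean of all tested compounds plus 3 SD, computed per campaign excluding outliers beyond control limits, cut at about 13% in these data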
DSG3 Ab inh: inhibitors of pemphigus antibody binding to DSG3, primary screen, biochemical, bead-based, flow cytometry, scFv-GFP; Desmoglein-3 (Homo sapiens), P32926; DSG3-coupled beads, scFv-anti-DSG3-GFP binding; stronger effect = lower value; binding (percent of control), % at 10 µM; actives 0.48% (n = 310,000); AID 588358, 2011;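 active = binding more than 3 SD below its plate's average and above zero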;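 also: hits lower antibody fragment binding to DSG3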
ADAM17 inh: ADAM17 inhibitors, primary screen, biochemical, QFRET. Disintegrin and metalloproteinase domain-containing protein 17 (Homo sapiens), P78536. recombinant ADAM17, EDANS/DABCYL FRET peptide cleavage. inhibition, % at 6.95 µM. actives 0.83% (n = 370,000). AID 720648, 2013;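 active = inhibition above the mean of compounds lying between control limits plus 3 SD, set per campaign, cut at about 8.5% in these data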;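 also: 0% = DMSO-only wells as the low control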
MPTP inh: mitochondrial permeability transition pore inhibitors, primary screen, biochemical, isolated mouse mitochondria, absorbance | actives 1.4% (n = 360,000) | Ca2+ swelling absorbance, 30 min | inhibition, % at 10 µM;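 active = inhibition of 50% or more, scaled per plate between neutral and stimulator controls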;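 also: 0% = DMSO wells given calcium and 100% = 1 mM EGTA wells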
ADAM10 inh: human ADAM10 inhibitors, primary screen, biochemical, QFRET, HTS; Disintegrin and metalloproteinase domain-containing protein 10 (Homo sapiens), O14672; recombinant ADAM10, EDANS/DABCYL FRET peptide cleavage, 3 h; inhibition, % at 7 µM; actives 0.62% (n = 370,000); AID 720582, 2013;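 active = inhibition above a per-campaign cutoff equal to the mean of compounds falling between control-based bounds plus 3 SD, cut at about 20% in these data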;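 also: 0% = DMSO wells while the 100% control is not disclosed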
Target sequence (O14672 214-748 limits assumed): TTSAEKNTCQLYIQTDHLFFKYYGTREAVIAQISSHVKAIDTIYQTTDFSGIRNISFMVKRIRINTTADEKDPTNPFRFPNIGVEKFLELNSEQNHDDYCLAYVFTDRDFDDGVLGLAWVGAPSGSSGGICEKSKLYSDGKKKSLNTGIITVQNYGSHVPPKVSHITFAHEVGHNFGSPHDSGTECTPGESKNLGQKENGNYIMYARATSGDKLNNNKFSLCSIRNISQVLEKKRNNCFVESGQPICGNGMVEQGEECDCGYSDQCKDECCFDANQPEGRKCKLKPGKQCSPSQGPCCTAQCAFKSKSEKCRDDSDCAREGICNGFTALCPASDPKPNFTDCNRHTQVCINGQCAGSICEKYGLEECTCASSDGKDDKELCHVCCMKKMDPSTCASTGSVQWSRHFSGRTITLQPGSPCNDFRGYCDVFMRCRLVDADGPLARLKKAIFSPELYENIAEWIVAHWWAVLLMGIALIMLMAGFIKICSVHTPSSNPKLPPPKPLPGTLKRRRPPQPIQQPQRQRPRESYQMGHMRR
rCAG binder: binders of r(CAG) RNA repeats, primary screen, biochemical, fluorescence; r(CAG) RNA repeat, TO-PRO-1 dye displacement fluorescence; actives 1.3% (n = 370,000); AID 651821, 2012; inhibition, % at 3 µM;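 active = inhibition above the plate cutoff, the mean of all test compounds on that plate plus 3 SD, cut at about 35% in these data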;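 also: 0% = DMSO alone and 100% = 100 µM mitoxantrone as full dye displacement; higher means more dye released from RNA so lower well fluorescence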
Rh123 counter: fluorescence retest of MPTP screen hits in isolated mitochondria, single concentration; shares compounds with MPTP inh; membrane potential, Rhodamine 123 fluorescence; inhibition, % at 10 µM; actives 78% (n = 5,000); AID 624504, 2012; in the data active = inhibition above about 22%;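 also: 0% = DMSO vehicle and 100% = positive control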
MPTP swell DR: mitochondrial permeability transition pore inhibitors, dose response, biochemical, absorbance, uHTS hits. shares compounds with MPTP inh. isolated mitochondria swelling. IC50, µM. actives 58% (n = 780); in the data active = IC50 below about 20 µM
MPTP counter DR: fluorescent counter-screen in isolated mitochondria, dose response, counter-screen for MPTP inhibitor project, biochemical, fluorescence, uHTS hits. shares compounds with MPTP inh. isolated mitochondria counterscreen, fluorescence read-out. IC50, µM. actives 49% (n = 780). AID 651564, 2012; in the data active = IC50 below about 80 µM
* = called active by the depositor; i = inactive; ? = inconclusive; · = not tested or not shown.

SMILES	proKLK7 act	DSG3 Ab inh	ADAM17 inh	MPTP inh	ADAM10 inh	rCAG binder	Rh123 counter	others
CCOC(=O)c1c(NC(=O)COC(=O)c2ccccn2)sc(C(=O)N(C)C)c1C	0.6	100.2	-2.2	0.3	-6.0	-2.6	·
O=C(O)Cc1sc(-c2ccccc2Cl)nc1-c1ccccc1	-1.1	92.4	-2.0	3.4	-1.4	16.7	·
Cc1ccc2c(c1)nnn2C1CCN(S(=O)(=O)c2ccc(C(=O)N3C(C)CCCC3C)cc2)CC1 (centres undefined)	0.9	104.9	4.8	98.3*	-16.7	-1.1	86.8*
O=C(Nc1ccc(Cl)cc1)N(C1=NCCC1)c1ccc(OC(F)F)cc1	0.8	108.2	-0.4	89.6*	-0.2	0.9	99.3*
Cc1c(Cl)cccc1NC(=S)NCCc1ccc(Cl)cc1	0.3	118.8	1.9	85.2*	4.8	-1.2	80.9*
CCOC(=O)c1c(NC(=O)CSc2nc3ccccc3s2)sc(C(C)=O)c1C	-0.9	100.8	-3.3	85.7*	-11.5	6.6	50.1*
C[C@]12c3[nH]c4cc(-c5ccco5)ccc4c3CCN1C(=O)[C@@H](CC(=O)NCCC1=CCCCC1)C[C@@H]2C(=O)N1CCOCC1	·	103.0	·	-0.2	·	·	·
COc1ccc(S(=O)(=O)Nc2cccc3c2O[C@@H](CN(C)Cc2ccc(C(=O)O)cc2)[C@@H](C)CN([C@H](C)CO)C3=O)cc1	-0.4	96.3	2.9	-2.4	1.6	21.4	·
CC1CCCN(c2nc3ccccc3nc2C(C#N)S(=O)(=O)c2cccs2)C1 (centres undefined)	-0.4	99.7	-12.6	92.6*	-34.9	19.8	66.6*
Cc1ccc(S(=O)(=O)Nc2ncnc3sc(C)c(C)c23)cc1	0.1	95.7	-0.5	-1.2	-4.7	12.8	·
O=[N+]([O-])c1ccc(Br)c(CN2CCN(c3ncc(Cc4ccccc4)cn3)CC2)c1	-0.9	·	6.7	3.1	1.8	2.3	·
Cc1ccc(S(=O)(=O)Nc2cc(Cl)c(O)cc2C)cc1	0.4	95.3	2.9	64.8*	7.7	5.0	13.5	MPTP swell DR=15.1*;MPTP counter DR=23.3*
COC(=O)c1cc(-c2ccc(F)c(Cl)c2)c(=O)n2c1CCC2	-0.4	·	-5.8	·	-10.8	-0.7	·
Cn1cccc1[C@]1(O)C(=O)Nc2ccc(F)cc21	-0.3	·	-6.4	·	-9.9	10.0	·
Cc1ccc(Nc2n[nH]c(C)c2[N+](=O)[O-])cc1C	-0.1	·	2.9	8.5	5.0	0.9	·
CN(NC(=O)C(=O)NCc1ccco1)C(=O)Nc1ccc(Cl)cc1	-0.4	·	-2.9	85.0*	-13.1	1.7	109.0*
O=C(NCCN1CCOCC1)c1ccccc1N1C(=O)[C@@H]2Cc3c([nH]c4ccccc34)C(c3ccccc3)N2C1=O (some centres undefined)	-0.6	97.5	-1.3	-2.0	-35.2	6.2	·
CC1(C(=O)Nc2cccc(C(F)(F)F)c2)Cc2c(-c3cccc(C(F)(F)F)c3)ccnc2O1 (centres undefined)	-0.8	·	-1.9	-0.4	-5.7	0.0	·
CCCCN(CCCC)S(=O)(=O)c1ccc(NC(=O)c2ccc([N+](=O)[O-])cc2Cl)cc1	-0.7	96.4	4.8	94.7*	9.3	7.2	95.9*
O=C(Nc1ccc(OC(F)(F)F)cc1)Oc1ccccc1N1CCOCC1	0.6	·	1.4	88.3*	4.4	0.2	81.6*
O=C(O)COc1ccc(-c2nc(-c3ccccc3)c(-c3ccccc3)[nH]2)cc1	0.0	·	-25.3	-2.8	-72.4	26.3	·
CCC(=O)N1CCN(c2nc(CC)nc3sc4c(c23)CCCC4)CC1	0.1	118.9	0.8	0.9	0.6	-4.0	·
O=C(CNc1cccc(S(=O)(=O)N2CCCC2)c1)Nc1ccc(C(F)(F)F)cc1	0.0	96.3	5.6	51.8*	11.0	2.6	85.2*
O=C1CCC(C(=O)N2CCCO2)CN1Cc1cccc(C(F)(F)F)c1 (centres undefined)	-0.2	99.0	-1.4	-0.5	-1.9	-4.2	·
COC(=O)c1cccc(NC(=O)Cc2ccc(OC)cc2)c1C	-0.3	102.7	-2.2	-1.4	-0.8	-1.1	·
SMILES	proKLK7 act	DSG3 Ab inh	ADAM17 inh	MPTP inh	ADAM10 inh	rCAG binder	Rh123 counter	others
CCCCCCCCN1C(=O)[C@@H](CC(=O)NCCC(C)C)C[C@@]2(C(=O)OC)C1=C[C@H](C(C)C)O[C@@H]2C1CC1	-0.3	·	0.4	·	8.3	8.9	·
Cc1onc(-c2ccccc2Cl)c1C(=O)Nc1nnc(-c2ccc(F)cc2)s1	-0.5	100.0	-3.0	0.4	-16.5	13.8	·
O=C(NNC1=Nc2cccc3cccc1c23)c1ccc(Br)cc1	-0.3	·	-2.3	82.8*	1.4	7.1	67.0*
Cc1cccc(NC(=O)C2C(c3ccccc3)C2(Cl)Cl)c1C (centres undefined)	0.6	·	-1.8	71.4*	1.9	2.0	76.7*
Cc1ccc(/C=N/NC(=O)COc2ccc(Cl)c(C)c2)o1	-0.1	?	-1.9	0.8	-2.1	1.3	·
O=C(Nc1ccc(C(=O)OC[C@@H]2CCCN3CCCC[C@H]23)cc1)c1cccc(Br)c1	0.1	164.0	-2.9	70.3*	-4.6	0.9	-6.8	MPTP swell DR=13.5*;MPTP counter DR=47.2*
Clc1ccc(/C=C/c2nc3ccccc3[nH]2)cc1	9.7	101.2	-374.2	80.1*	i	4.4	84.7*
O=C(COc1ccc(Cl)cc1)Nc1ccc(Cc2ccncc2)cc1	0.2	103.4	-0.9	75.3*	-5.9	-4.2	71.9*
CN(Cc1ccc(OCC(O)CN2CCCCC2)cc1)Cc1ccnc2ccccc12 (centres undefined)	-0.6	·	-3.8	94.6*	-1.4	-7.4	106.0*
O=[N+]([O-])c1ccc(NN=Cc2cccc([N+](=O)[O-])c2)cc1	-0.1	86.2	-2.2	92.1*	-4.3	2.8	65.3*
CN(N=Cc1ccc2c(c1)OCO2)C(=O)c1ccccc1N	-0.5	·	-1.7	·	-8.0	1.6	·
CCOc1cc(NC(=S)Nc2ccc(Cl)cc2)c(OCC)cc1NC(C)=O	-0.2	96.8	2.3	73.3*	3.4	-0.3	99.5*
CCCCNC(=O)c1onc(CSc2cc(C)cc(C)c2)c1C(=O)NCCCC	0.9	102.2	-0.3	4.6	9.9	-0.5	·
